Molecules are shown by their SMILES. Screen size: about 330,000 compounds; about 220 (0.067%) were called active. For the sample, actives were picked, then their nearest neighbours and some compounds at random. Unmarked numbers belong to inactive results.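 Rule for the calls: active = over half of replicate activation scores above 10%, or exactly half above 10 with the replicate mean above 10; inconclusive = replicate mean below 10 yet half the replicates above 10; inactive = over half of replicates below 10.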

This assay can be described thus: inducers of caspase signal in A1-primed MEFs – cell-based, luminescence, HTS, A1 inhibitor project, primary screen (AID 2462). Conditions: MEF A1-2A-BIM cells, Caspase-Glo 3/7 luminescence, 3 h; active compounds read high; percent of clofoctol response, vehicle zero; concentration not given here.
`CN(Cc1c(F)cccc1Cl)C(=O)CNC(=O)c1ccc2c(c1)OCO2`: the caspase activation was -0.444%.
Next, `CN(C(=O)CSc1nnc(N)s1)c1c(N)n(Cc2ccccc2)c(=O)[nH]c1=O`: 0.167%; `COc1ccc(CNC(=O)c2ccc(NS(=O)(=O)c3ccc4[nH]c(=O)[nH]c4c3)cc2)cc1OC`: -0.468%; `Cc1cc(NC(=O)CSc2nc3cc(Cl)ccc3c(=O)n2Cc2ccco2)no1`: 29.5% (active).
With `O=C(CCc1nnc2ccc(NCc3ccccc3Cl)nn12)NCC1CCN(C2CCCC2)C1` (centres undefined), the caspase activation is -0.323%.
For the molecule `O=C1CCC(C(=O)N2CCC(O)(c3ccccc3)CC2)CN1CCc1ccccc1` (centres undefined), the caspase activation was 0.199%.
With `Nc1ccccc1SC(C[N+](=O)[O-])c1ccccc1` (centres undefined) the figure was 9.45% (active); with `COc1ccc(OC)c(/C=C/C(=O)c2ccc3c(c2)OCO3)c1`, -0.508%; with `CNC(=O)COc1ccc(S(=O)(=O)Nc2ccccc2)cc1`, -0.951%.
Next, `CC12CCC(C(=O)N(NC(=O)c3ccccc3O)C1=O)C2(C)C` (centres undefined): 1.44%; `COc1cccc(NC(=O)CN(C)C(C)C(=O)Nc2ccc(C#N)cc2)c1` (centres undefined): 0.554%.
Next, `Cc1cccc(C(=O)NCc2nnc(SC(C)C(=O)Nc3nnc(C)s3)n2C)c1` (centres undefined): 0.308%; `O=S(=O)(Nc1ccc(-c2ccc(N3CCOCC3)nn2)cc1)c1cc(Cl)ccc1Cl`: 0.476%.
In the case of `N#CCSc1nc(-c2ccccc2)nc2ccc(F)cc12`, the caspase activation was 1.31%.
With `C/C(=C/C(=O)N1CCN(C)CC1)C(=O)O` the figure was 0.653%; with `COc1ccc(CCNC(=O)CN(C)S(=O)(=O)c2ccc3nc(C)sc3c2)cc1OC`, -2.31%.
As for `CCN(CC(=O)Nc1ccc(OC)cc1)C(=O)CSCc1ccc(C)cc1`, the caspase activation is -0.709%.
With `Cc1ccccc1N1CCN(C2CCCN(C(=O)c3ocnc3C)C2)CC1` (centres undefined), the caspase activation was 0.888%.
Next, `COc1ccc(CCNc2cc(N3CCN(C(=O)c4ccccc4OC)CC3)ccc2[N+](=O)[O-])cc1OC`: -0.378%.
Consider `CCc1ccc(/C=N/NC(=O)c2ccc(OC3CCCC3)cc2)s1`, for which the caspase activation was -0.334%.
For the molecule `CN(c1ccc2nc3ccccc3c(=O)n2n1)C1CCCCC1`, the caspase activation was 0.636%.
As for `O=C(CN(Cc1ccccc1)C(=O)CCC(=O)Nc1ccccn1)NCCc1ccccc1`, the caspase activation is -0.282%.
In the case of `CCOC(=O)/C(=C\c1ccc([N+](=O)[O-])cc1)C(=O)c1cc(C(C)=O)c(Nc2ccccc2)s1`, the caspase activation is 46.4% (active).
Next, `Cc1ccc(CNC(=O)CCS(=O)(=O)c2ccc3c(c2)CC(C)N3C(=O)C2CC2)o1` (centres undefined): 3.53%.

For the origin of these results see PubChem BioAssay AID2462 (Broad Institute, 2010).
